Reference: PubChem BioAssay (NCATS)
Records with an inconclusive call do not appear. Unmarked numbers belong to inactive results. Active and inactive are the calls of the source. Calls come from the whole dose curve; as a rule, active = well fitted cell-killing curve with a large enough effect; inconclusive = small, poorly fitted or top-dose-only effect; inactive = flat fitted curve, though single readings scatter. Bridge positions count the residues as written; N and C are the ends. Square brackets hold non-standard residues; d marks the D form. Side chains are listed from the residue outwards. Peptide text beside a SMILES is read from it. * marks the point of attachment. Phg(4-OMe) = COc1ccc([C@H](N)C(=O)O)cc1; d(aIle) = CC[C@H](C)[C@@H](N)C(=O)O; d(aThr) = C[C@@H](O)[C@@H](N)C(=O)O; NMeF = CN[C@@H](Cc1ccccc1)C(=O)O; Isobutyryl = CC(C)C(=O)*

assay: J3T Cancer Cell Toxicity qHTS against the NCATS CANVASS Library (AID 1347371); details: J3T dog glioma viability, ATP luminescence, 72 h; series mostly up to 46.1 µM; activity change, negative = cytotoxicity: at the top concentration
Procedure, shortened: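 Luminescence from CellTiterGlo, reporting cellular ATP, serves as the viability measure after 72 hr compound treatment of J3T canine glioma cells seeded at 500 cells/well.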
% is set by controls: 0 for no effect and ±100 for the full control effect; potency is the fitted concentration of half-maximal effect.

Row | Compound | activity change, negative = cytotoxicity | Potency | outcome
1 | CC(C)=CCC[C@]12c3cc4c(cc3CC[C@@]1(C)[C@H](C)CC[C@@H]2O)[nH]c1ccccc14 | 1.86% | – | –
2 | C/C=C/C1C=CC2CC(C)CC(C)C2C1C(=O)CC(=O)NC(CO)C/C=C/CCCCC (stereo unspecified) | -14% | – | –
3 | C=C1CC[C@@H](Br)C(C)(C)[C@]12CC=C(C)C(=O)C2 | 8.36% | – | –
4 | C=CC(CCCCC)C1C(=O)NC(=O)C1C(=O)C1C(/C=C/C)C=CC2CC(C(=O)O)CC(C)C21 (stereo unspecified) | -19.3% | – | –
5 | COc1cc(/C=C/C(=O)OC[C@@H](Cc2ccc(O)c(OC)c2)[C@@H](COC(=O)/C=C/c2ccc(O)c(OC)c2)Cc2ccc(O)c(OC)c2)ccc1O | -19.4% | – | –
6 | C=C[C@@]1(C)CC[C@@H]([C@H](C)C(=O)/C=C/C(C)(C)O)O1 | – | 23.5 µM (active) | –
7 | C=C1CC[C@@H](O[C@H]2C[C@@](O)([C@H](C)NC(=O)c3[nH]c(C)c(Cl)c3Cl)[C@H](O)[C@@H](C)O2)[C@@H]2C=C[C@H](C)C(/C(O)=C3/C(=O)[C@H](C(C)C)N([C@@H]4O[C@H](C)[C@H](OC(N)=O)[C@H](OC(C)=O)[C@@H]4OC)C3=O)[C@@H]12 (stereo partly specified) | -6.03% | – | –
8 | CC[C@H](C)[C@H]1NC(=O)[C@@H](NC(=O)C(C)C)[C@@H](C)OC(=O)[C@H](COC(=O)CNC(C)=O)NC(=O)[C@@H]([C@@H](C)O)NC(=O)[C@H](Cc2ccccc2)N(C)C(=O)[C@H](c2ccc(OC)cc2)NC1=O (Isobutyryl-T[d(aIle)][Phg(4-OMe)][NMeF][d(aThr)]S([Gly-Ac]); ester 1-C) | 5.29% | – | –
9 | COc1c(O)cc2c(c1O)C(=O)c1c(coc1C)C2=O | -17.3% | – | –
10 | C[C@]12CC[C@]3(C1)[C@H](CC2=O)C[C@@H](OC(=O)c1ccccc1)[C@H]1[C@](C)(C(=O)O)CCC[C@@]13C | -20% | – | –
11 | Cc1occ2c1C(=O)c1c(cc(O)c(O)c1O)C2=O | -30.6% | – | –
12 | COc1ccc2[nH]c3c(c2c1)CCN1C[C@H]2C[C@@H](OC(=O)c4cc(OC)c(OC)c(OC)c4)[C@H](OC)[C@@H](OC)[C@H]2C[C@H]31 | -19.3% | – | –
13 | C=C[C@](Cl)(CBr)CCC=C(C)C | -22.1% | – | –
14 | CC(=O)O[C@H]1c2ccccc2-c2c3c(cc4c2[C@@H]1N(C(C)=O)CC4)OCO3 | -4.48% | – | –
15 | C=CC(CCCCC)C1C(=O)NC(=O)C1C(=O)C1C2C(C)CC(C(=O)O)CC2CC1(O)C(=O)/C=C/C (stereo unspecified) | 0.887% | – | –
16 | O[C@H]1c2ccccc2-c2c3c(cc4c2[C@@H]1NCC4)OCO3 | -24.6% | – | –

Row | Compound | activity change, negative = cytotoxicity | Potency | outcome
17 | C[C@]12CCC[C@](C)(C(=O)O)[C@@H]1CC[C@@]1(C)c3cocc3CC[C@H]21 | -3.44% | – | –
18 | COc1cc(C2OCC3C(c4ccc(O)c(OC)c4)OCC23)ccc1O (stereo unspecified) | 0.397% [at 9.19 µM] | – | –
19 | COc1cc(O)c(C(=O)[C@@H]2[C@H](CC=C(C)C)C(C)=CC[C@H]2c2ccccc2)c(O)c1 | -8% | – | –
20 | C[n+]1cc2cc(C(N)=O)[nH]c3c(=N)c(Cl)c(N)c1c23 | -5.89% | – | –
21 | COc1cc2c(c(O)c1O)C(=O)c1c(coc1C)C2=O | – | 26.4 µM (active) | –
22 | CCC(=O)N[C@@H](C[C@H](C)C(Cl)(Cl)Cl)C(=O)N1C(=O)C=C(OC)[C@@H]1CC(C)C | -6.41% | – | –
23 | O=c1cc(-c2ccc(O)c(O)c2)oc2cc(O[C@@H]3O[C@H](CO)[C@@H](O)[C@H](O)[C@H]3O)cc(O)c12 | – | – | inactive
24 | C/C1=C/[C@@H](C)[C@H](O)[C@@H](O)/C=C/CC/C=C/C(=O)O[C@@H]1[C@H](C)C(=O)CCCC1CC(=O)NC(=O)C1 | -11.5% | – | –
25 | CN1CC[C@]2(c3cccc4c3N[C@H]3N(C)CC[C@@]43[C@]34CCN(C)[C@H]3Nc3ccccc34)c3ccccc3N[C@H]12 | – | 9.35 µM (active) | –
26 | CC[C@H]1[C@H](C)[C@H](c2cc(OC)c(OC)cc2OC)[C@@H](C)[C@H](c2cc(OC)c(OC)cc2OC)[C@@]12C=C(OC)C(=O)C=C2OC | -15.8% | – | –
27 | CC(=O)Oc1cc2c(c(OC(C)=O)c1C1CCc3cc(Cl)c(Cl)n31)C(=O)n1c-2cc(Cl)c1Cl (stereo unspecified) | – | 13.2 µM (active) | –
28 | COc1cc2c(cc1OC)[C@@H](c1ccc3c(c1)OCO3)C(C)C(C)C2=O (stereo partly specified) | -10.5% | – | –
29 | CC(C)C[C@@H]1c2c(O)c(C=O)c(O)c(C=O)c2O[C@]2(C)C=C[C@@H](C(C)C)C[C@H]12 | – | – | inactive
30 | C/C=C(/C)c1cc(O)c(C)c2c1Oc1cc(O)cc(C)c1C(=O)O2 | -5.63% | – | –
31 | CC(C)[C@]12CC[C@@]3(C)[C@H](C)CC[C@H](O)[C@@]3(CC1)c1cc3c(cc12)[nH]c1ccccc13 | 1.45% | – | –
